Screening data: PubChem BioAssay, several laboratories
Wee1 stabilizer – human Wee1 degradation inhibition, primary screen. P30291. HeLa Luc-Wee1K328M stability, luciferase luminescence; 100% = proteasome inhibitor MG132 effect. reporter increase, % at 5 µM. actives 1.2% (n = 220,000);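 active means activation above the mean of all tested compounds plus 3 SD, set per screening run, cut at about 8.8% in these data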;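 further: cells exposed to compound for 20 h before luminescence read; 0% = DMSO alone and 100% = MG132 at 30 µM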
p97 ATPase inh – inhibitors of human p97 ATPase | actives 0.42% (n = 220,000) | AID 1481 | P55072 | inhibition, % at 8 µM | recombinant p97 ATPase, Kinase-Glo ATP luminescence, 3 h; in the data active means inhibition above about 15%;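 further: 0% = DMSO vehicle and 100% = wells lacking enzyme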
Target sequence (P55072 whole entry, looked up): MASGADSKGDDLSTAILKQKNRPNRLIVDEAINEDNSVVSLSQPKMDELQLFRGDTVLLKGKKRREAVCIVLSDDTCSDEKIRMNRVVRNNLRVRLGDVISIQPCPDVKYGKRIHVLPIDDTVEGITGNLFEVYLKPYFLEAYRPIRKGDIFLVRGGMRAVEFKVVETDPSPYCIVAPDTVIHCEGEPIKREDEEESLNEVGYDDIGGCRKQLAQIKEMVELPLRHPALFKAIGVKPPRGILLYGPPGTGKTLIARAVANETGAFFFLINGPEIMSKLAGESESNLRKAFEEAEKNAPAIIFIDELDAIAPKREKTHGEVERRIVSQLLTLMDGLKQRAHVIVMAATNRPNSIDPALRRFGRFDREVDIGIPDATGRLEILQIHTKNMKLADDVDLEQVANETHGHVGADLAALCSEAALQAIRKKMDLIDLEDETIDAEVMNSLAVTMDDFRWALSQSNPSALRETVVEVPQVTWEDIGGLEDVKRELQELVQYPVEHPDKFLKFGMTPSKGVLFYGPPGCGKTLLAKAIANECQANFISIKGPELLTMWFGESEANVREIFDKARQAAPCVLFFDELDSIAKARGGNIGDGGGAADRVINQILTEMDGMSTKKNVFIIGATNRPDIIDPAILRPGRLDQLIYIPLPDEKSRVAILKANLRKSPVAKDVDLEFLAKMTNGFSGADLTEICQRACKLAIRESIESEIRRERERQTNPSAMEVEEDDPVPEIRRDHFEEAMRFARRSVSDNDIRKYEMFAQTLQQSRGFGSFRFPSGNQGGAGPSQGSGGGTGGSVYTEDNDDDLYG
Hsp70 act – transcriptional activators of Hsp70. HeLa Hsp70 promoter luciferase reporter, luminescence; scaled: vehicle 0, proteasome-inhibitor control 100%. actives 0.04% (n = 200,000). activation, % at 10 µM;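 active means activation above the mean across all tested compounds plus 3 SD, cutoff set per campaign, cut at about 5.5% in these data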;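 further: 100% = MG132 at 30 µM as the positive control and 0% = DMSO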
HSV augment – HSV replication enhancement | maximum fold increase | HSV replication augmentation in cells, fold increase | actives 0.005% (n = 220,000); in the data active means maximum fold increase above about 1.5; tested in PC3 cells
Redox H2O2 prof – compounds producing H2O2 with reducing agent – biochemical, NIH compound library profiling, artefact control for MLSCN library redox annotation, primary screen; actives 0.03% (n = 200,000); DTT-dependent redox cycling H2O2, phenol red/HRP absorbance; 100% = 100 µM peroxide control, 0% = buffer; AID 878; activation, % at 10 µM;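 active means activation of at least 50% relative to the plate's high and low controls in the primary single-dose screen; inactive means activation below 50%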;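 further: compound incubated with DTT at 0.8 mM final as the reducing agent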
p97 inh conf – human p97 ATPase inhibition, confirmation. shares compounds with p97 ATPase inh. recombinant p97 ATPase, Kinase-Glo ATP luminescence. inhibition, % at 8 µM. actives 44% (n = 760). AID 1517;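 active means percent inhibition of p97 ATPase above a set limit, the primary screen's mean plus 3 SD, cut at about 15% in these data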;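 further: 0% = DMSO wells and 100% = wells lacking p97 protein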
The depositor's hits bear a star; i = inactive; ? = inconclusive; / = no result shown; ! = not confirmed by another sample. A selection: hits, their analogues and other compounds. The true share with any hit is near 1.6%.

SMILES	Wee1 stabilizer	p97 ATPase inh	Hsp70 act	HSV augment	Redox H2O2 prof	p97 inh conf
CSc1sccc1/C=N/NC(=O)c1ccncc1	-1	6	0	i	0	/
O=C(O)c1cc(-c2ccco2)nc2cc3ccccc3cc12	2	30*	/	?	/	23*
N#C/C(=N\O)c1nc2ccccc2s1	1	-7	0	i	1	/
CC(C)C(=O)NNC(=O)CC(=O)Nc1ccccc1C(=O)O	2	1	/	i	/	/
c1ccc(CN2CCN(C3=Nc4cccc5cccc3c45)CC2)cc1	-2	-3	0	/	1	/
CCC(=O)Nc1nc(C)c(-c2csc(Nc3ccccn3)n2)s1	2	5	0	i	0	/
O=S(=O)(NCc1cc(-c2ccccc2Cl)no1)c1ccccc1	-1	0	0	i	2	/
Cc1cccc(C)c1NC(=O)COC(=O)c1cccnc1	-1	17*	0	i	0	6
Cc1ccc(-c2ccc(OCC(=O)N3CCOCC3)cc2)cc1	2	-4	0	i	2	/
CC(C)CC(=O)Nc1ccccc1N1CCN(c2ccccc2)CC1	-1	-7	0	i	0	/
Cc1ccc(-c2nn(-c3ccccc3)cc2NC(=O)CCl)cc1	1	16*	0	i	0	29*
CC1=NN(c2ccc(Cl)c(C(=O)O)c2)C(=O)C1	-1	34*	0	i	0	6
CC1CCc2nn(CC(=O)NCCCN3CCOCC3)cc2C1 (configuration not stated)	-2	4	0	i	0	/
CC(C)(C)c1ccc(C(=O)Nc2ccc(Oc3cccnc3)nc2)cc1	7	-4	/	i	/	/
C=CCn1c(SCC#N)nc2ccccc2c1=O	-1	7	0	i	2	/
Cc1cccc(C2c3[nH]c4ccccc4c3CCN2C(=O)c2ccc(=O)[nH]c2)n1 (configuration not stated)	-2	17*	0	i	0	4
CCc1ccc(N2NC(=O)/C(=C/C=C/c3ccco3)C2=O)cc1	0	3	0	i	0	/
N#C/C(=C(/O)COC(=O)c1ccc(C#N)cc1)c1nc2ccccc2s1	-1	5	0	i	0	/
Cc1ccc(S(=O)(=O)n2ccc(-c3cccc(OCc4c(F)cccc4Cl)c3)n2)cc1	-2	1	0	i	4	/
O=C(CSc1nc2ccccc2[nH]1)NC1CCCC1	2	7	0	i	-1	/
O=C(Nc1cccc(NC(=O)c2ccco2)c1)c1ccc2c(c1)OCCO2	3	17*	0	i	0	5
Cc1ccccc1C(=O)Nc1nc2c(C)csc2c(=O)s1	3	39*	/	i	/	37*
COc1ccc(-c2nc(-c3ccc(NC(=O)c4ccc(Br)o4)cc3)no2)cc1OC	-3	17*	0	i	0	2
CCCC1Nc2ccc(C(=O)O)cc2C2C=CCC12 (configuration not stated)	0	26*	0	i	0	8
Oc1ccc(/C=N/Nc2ccnc3cc(Cl)ccc23)cc1O	2	33*	/	i	/	41*
SMILES	Wee1 stabilizer	p97 ATPase inh	Hsp70 act	HSV augment	Redox H2O2 prof	p97 inh conf
CCc1nnc2c(N(C)C)nc3ccccc3n12	-1	2	0	i	0	/
Fc1ccc(Nc2nc(NCc3ccco3)c3ccccc3n2)cc1	7	27*	/	i	/	34*
C(=N\Nc1nc2ccccc2[nH]1)/c1c[nH]c2ccccc12	0	15*	0	i	0	8
C=CCNC(=S)NNC(=O)c1ccncc1	-4	6	0	i	0	/
CCOC(=O)/C(C(N)=NCCO)=C(/O)c1ccccc1	-1	24*	0	i	0	4
CCn1c2ccccc2c2c3ncc4cccn4c3ccc21	0	15*	/	/	/	13
O=C(Oc1cccc(Nc2ncnc3ccccc23)c1)c1ccccc1Cl	5	16*	0	i	-1	25*
COC(=O)c1ccc(N=NNc2ccc(C(=O)OC)cc2)cc1	0	-1	0	i	0	/
CCN1CCCc2cc(CN(CCN3CCOCC3)C(=S)Nc3ccc(OC)c(OC)c3)ccc21	-2	4	1	i	0	/
COC(=O)CNc1nc(-c2ccccc2F)nc2ccccc12	1	8	0	i	-1	/
COc1cc(/C=C2/SC(=Nc3ccc(O)cc3)NC2=O)cc(OC)c1O	2	26*	0	/	-1	20*
C=CCc1ccccc1OCC(O)CN1CCN(Cc2ccc3c(c2)OCO3)CC1 (configuration not stated)	0	16*!	0	i	-1	1
CCO[C@@H]1OC(C(N)=O)=C[C@H](c2ccccc2)[C@H]1CCCO	0	-2	0	i	0	/
O=S(=O)(c1ccc2oc(=S)[nH]c2c1)N1CCCCC1	8	21*	/	i	/	4
Cc1[nH]n(-c2ccc(Cl)cc2)c(=O)c1C(=O)c1ccccc1	2	2	0	i	0	/
Cc1occc1C(=O)NNC(=O)c1ccc(F)cc1	-4	5	0	i	-4	/
COc1cc(C(=O)c2nccc3cc(OC)c(OC)cc23)c([N+](=O)[O-])cc1OC	-4	30*	0	i	-2	25*
COc1ccc(OCc2nc3ccccc3[nH]2)cc1	7	-10	0	i	0	/
Cc1cc(C)c(C#N)c(SCC(=O)NC2CC2)n1	-1	-7	0	i	-1	/
COc1ccc2ccc3c(c2c1)N=C[C@]1(O3)N(C)c2ccccc2C1(C)C	-4	24*	0	i	2	2
CC(C)=CCC/C(C)=C/CC/C(C)=C/CC/C(C)=C/CC1=C(C)C(=O)c2ccccc2C1=O	/	/	/	i	/	/
O=C1OC(=O)C2C1[C@@H]1CC[C@H]2O1 (some centres not stated)	1	16*	0	i	0	9
Clc1ccc2nc(CN3CCCCCC3)cn2c1	-1	4	0	i	-2	/
CSc1nsc(SCc2ccc(Cl)cc2)n1	-3	26*	0	i	3	0
N#Cc1cc(Sc2ccccn2)c([N+](=O)[O-])cc1C#N	4	3	0	?	-1	/
CC/C(=N\n1nnnc1Nc1ccccc1)c1ccccc1	-1	2	-1	i	3	/
